A number with no mark means an inactive call. Results filed as inconclusive are left out. Where a call stands in place of a potency, no number is given. Active and inactive are the calls of the source. Calls follow the shape of the full dose curve.
Key:
[1] = target: Acetylcholinesterase (Homo sapiens) (UniProt P22303); assay: Acetylcholinesterase (AChE) small molecule antagonists: colormetric cell-based qHTS assay (AID 1347395); also: nearly all actives have a fitted effect of over 30% in size; also: potency is read from the fitted curve at half-maximal effect
Sequence of Acetylcholinesterase (Homo sapiens) (P22303 whole entry, looked up): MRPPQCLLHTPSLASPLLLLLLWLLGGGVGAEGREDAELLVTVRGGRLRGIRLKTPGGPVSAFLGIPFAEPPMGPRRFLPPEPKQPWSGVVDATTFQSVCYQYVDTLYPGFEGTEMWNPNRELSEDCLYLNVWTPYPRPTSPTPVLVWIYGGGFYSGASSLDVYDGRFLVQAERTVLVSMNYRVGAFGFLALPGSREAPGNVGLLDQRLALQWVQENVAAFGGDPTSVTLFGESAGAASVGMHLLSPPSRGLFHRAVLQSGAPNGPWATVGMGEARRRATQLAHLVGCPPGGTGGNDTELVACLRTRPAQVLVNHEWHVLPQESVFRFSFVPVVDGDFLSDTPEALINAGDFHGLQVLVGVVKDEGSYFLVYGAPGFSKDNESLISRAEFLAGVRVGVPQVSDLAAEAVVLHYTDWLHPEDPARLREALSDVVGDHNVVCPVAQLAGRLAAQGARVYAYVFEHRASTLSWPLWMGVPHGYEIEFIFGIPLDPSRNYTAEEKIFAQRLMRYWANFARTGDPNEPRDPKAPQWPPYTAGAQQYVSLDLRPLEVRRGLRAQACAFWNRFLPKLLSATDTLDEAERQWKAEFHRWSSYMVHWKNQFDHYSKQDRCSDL
Method in brief: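 Quantitative HTS in attached SH-SY5Y cells: 30 min compound exposure, then 90 min with acetylthiocholine and DTNB at 37 C; colour from thiocholine reports AChE activity.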

[2] = target: Acetylcholinesterase (Homo sapiens) (UniProt P22303); assay: Acetylcholinesterase (AChE) small molecule antagonists: enzyme-based qHTS assay (AID 1347397); settings: Potency: AChE enzyme activity inhibition; outcome: AChE enzyme activity inhibition; also: nearly all actives have a fitted effect of over 55% in size
Method in brief: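 Colorimetric DTNB readout of acetylthiocholine hydrolysis, 10 min at room temperature, after 30 min room-temperature exposure of 50 mU/mL recombinant human enzyme to compound; DMSO vehicle control.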

[3] = target: Acetylcholinesterase (Homo sapiens) (UniProt P22303); assay: Acetylcholinesterase (AChE) small molecule antagonists: fluorescence cell-based qHTS assay (AID 1347398); settings: Potency: AChE activity; outcome: AChE activity; also: nearly all actives have a fitted effect of over 50% in size; also: potency is read from the fitted curve at half-maximal effect
Method in brief: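 Cellular AChE activity read as thiocholine from acetylthiocholine hydrolysis, detected by Thiolite Green fluorescence at 490/520 nm after 40 min at room temperature. Compounds were pre-incubated 30 min at 37 C on adherent SH-SY5Y cells.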

[4] = target: Acetylcholinesterase (Homo sapiens) (UniProt P22303); assay: Acetylcholinesterase (AChE) small molecule antagonists: enzyme-based qHTS assay with human liver microsomes (AID 1347399); settings: Potency: qHTS inhibition; outcome: qHTS inhibition; also: nearly all actives have a fitted effect of over 60% in size
Method in brief: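 Recombinant human AChE (50 mU/mL in the enzyme mix) and human liver microsomes (0.25 mg/mL final) were preincubated with compound and NADPH (0.25 mg/mL final) for 30 min at 37 C. Acetylthiocholine/DTNB was then added; thiocholine was read colorimetrically after 10 min at room temperature.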

## CC(C)CCCCCCc1ccc(OCCOCCO)cc1
[1]
  Potency: inactive
[2]
  Potency: inactive
[3]
  Potency: inactive
[4]
  Potency: inactive

## CCOC(=O)C(C)C(C)=O (stereo not given)
[1]
  Potency: inactive
[2]
  Potency: inactive
[3]
  Potency: inactive
[4]
  Potency: inactive

## CC(=O)c1ccc([N+](=O)[O-])cc1
[1]
  Potency: inactive
[2]
  Potency: inactive
[3]
  Potency: inactive
[4]
  Potency: inactive

## COc1ccc(C(Cl)=C(c2ccc(OC)cc2)c2ccc(OC)cc2)cc1
[1]
  Potency: inactive
[2]
  Potency: inactive
[3]
  Potency: inactive
[4]
  Potency: inactive

## CC(C)OCC1CO1 (stereo not given)
[1]
  Potency: inactive
[2]
  Potency: inactive
[3]
  Potency: inactive
[4]
  Potency: inactive

## COC(=O)c1ccccc1
[1]
  Potency: inactive
[2]
  Potency: inactive
[3]
  Potency: inactive
[4]
  Potency: inactive

## C#C[C@]1(O)CC[C@H]2[C@@H]3[C@H](C)CC4=C(CCC(=O)C4)[C@H]3CC[C@@]21C
[1]
  Potency: inactive
[2]
  Potency: inactive
[3]
  Potency: inactive
[4]
  Potency: inactive

## O=C[C@H](O)[C@H](O)[C@H](O)CO
[1]
  Potency: inactive
[2]
  Potency: inactive
[3]
  Potency: inactive
[4]
  Potency: inactive

## CCCCCCCCCCCCCCCCCC#N
[1]
  Potency: inactive
[2]
  Potency: inactive
[3]
  Potency: inactive
[4]
  Potency: inactive

## Cc1ccsc1C(=CCCN1CCC[C@@H](C(=O)O)C1)c1sccc1C
[1]
  Potency: inactive
[2]
  Potency: inactive
[3]
  Potency: inactive
[4]
  Potency: inactive

## CCCCCCOC(C)=O
[1]
  Potency: inactive
[2]
  Potency: inactive
[3]
  Potency: inactive
[4]
  Potency: inactive

## CC(=O)N1CCN(c2ccc(OC[C@H]3CO[C@](Cn4ccnc4)(c4ccc(Cl)cc4Cl)O3)cc2)CC1
[1]
  Potency: 35.6 µM (active)
[2]
  Potency: inactive
[3]
  Potency: 31.7 µM (active)
[4]
  Potency: inactive

## O=C(OCc1ccccc1)c1ccccc1O
[1]
  Potency: inactive
[2]
  Potency: inactive
[3]
  Potency: inactive
[4]
  Potency: inactive

## CCCCCCCCCCCCC(=O)O
[1]
  Potency: inactive
[2]
  Potency: inactive
[3]
  Potency: inactive
[4]
  Potency: inactive

## CCCCOC(=O)c1ccccc1C(=O)OCC(CC)CCCC (stereo not given)
[1]
  Potency: inactive
[2]
  Potency: inactive
[3]
  Potency: inactive
[4]
  Potency: inactive

## O=C1c2ccccc2C(=O)c2cc(S(=O)(=O)O)ccc21
[1]
  Potency: inactive
[2]
  Potency: inactive
[3]
  Potency: inactive
[4]
  Potency: inactive

## COC(=O)c1cccnc1
[1]
  Potency: inactive
[2]
  Potency: inactive
[3]
  Potency: inactive
[4]
  Potency: inactive

## NC(=O)N/N=C/c1ccc([N+](=O)[O-])o1
[1]
  Potency: inactive
[2]
  Potency: inactive
[3]
  Potency: inactive
[4]
  Potency: inactive

## CC(=O)Oc1cccc2c1C(=O)c1c(OC(C)=O)cc(C(=O)O)cc1C2=O
[1]
  Potency: inactive
[2]
  Potency: inactive
[3]
  Potency: inactive
[4]
  Potency: inactive

## CN1C[C@@H]2C[C@H]1CN2c1cc2c(cc1F)c(=O)c(C(=O)O)cn2C1CC1
[1]
  activity, negative = inhibition: 1.26% [at 23.6 µM]
[2]
  activity change, negative = inhibition: -0.543% [at 23.6 µM]
[3]
  activity change, negative = inhibition: 1.64% [at 23.8 µM]
[4]
  activity change, negative = inhibition: 0.0665% [at 23.6 µM]

## CCCC(C)C(=O)O (stereo not given)
[1]
  Potency: inactive
[2]
  Potency: inactive
[3]
  Potency: inactive
[4]
  Potency: inactive

## CCC(C)(C)C1CCCCC1OC(C)=O (stereo not given)
[1]
  Potency: inactive
[2]
  Potency: inactive
[3]
  Potency: inactive
[4]
  Potency: inactive

## CO[C@H]1C=CO[C@@]2(C)Oc3c(C)c(O)c4c(O)c(c(/C=N/N5CCN(C)CC5)c(O)c4c3C2=O)NC(=O)/C(C)=C\C=C[C@H](C)[C@H](O)[C@@H](C)[C@@H](O)[C@@H](C)[C@H](OC(C)=O)[C@@H]1C
[1]
  Potency: inactive
[2]
  Potency: inactive
[3]
  Potency: inactive
[4]
  Potency: inactive

## CCOc1ccc2c(c1)C(C)=CC(C)(C)N2
[1]
  Potency: inactive
[2]
  Potency: inactive
[3]
  Potency: inactive
[4]
  Potency: inactive

## COC(=O)CC(=O)C(C)(C)C
[1]
  Potency: inactive
[2]
  Potency: inactive
[3]
  Potency: inactive
[4]
  Potency: inactive

## C=C(CC)C(=O)c1ccc(OCC(=O)O)c(Cl)c1Cl
[1]
  Potency: inactive
[2]
  Potency: inactive
[3]
  Potency: inactive
[4]
  Potency: inactive

## CCOc1cc([N+](=O)[O-])c(OCC)cc1N1CCOCC1
[1]
  Potency: inactive
[2]
  Potency: inactive
[3]
  Potency: inactive
[4]
  Potency: inactive

## COc1ccc(Br)c(C)c1
[1]
  Potency: inactive
[2]
  Potency: inactive
[3]
  Potency: inactive
[4]
  Potency: inactive

## C/C(=N\O)c1ccc(OCC(=O)N2CCCCC2)cc1
[1]
  Potency: inactive
[2]
  Potency: inactive
[3]
  Potency: inactive
[4]
  Potency: inactive

## Clc1sc(Cl)c(Cl)c1Cl
[1]
  Potency: inactive
[2]
  Potency: inactive
[3]
  Potency: inactive
[4]
  Potency: inactive

## COc1ccc(OC)cc1
[1]
  Potency: inactive
[2]
  Potency: inactive
[3]
  Potency: inactive
[4]
  Potency: inactive

## COc1cc(C(=S)N2CCOCC2)cc(OC)c1OC
[1]
  Potency: inactive
[2]
  Potency: inactive
[3]
  Potency: inactive
[4]
  Potency: inactive

## O=C(CS)Nc1ccccc1
[1]
  Potency: inactive
[2]
  Potency: inactive
[3]
  Potency: inactive
[4]
  Potency: inactive

## C=C(C)C(=O)O[C@H]1C[C@@H]2CC[C@@]1(C)C2(C)C
[1]
  Potency: inactive
[2]
  Potency: inactive
[3]
  Potency: inactive
[4]
  Potency: inactive

## C=C[C@H]1CN2CC[C@H]1C[C@H]2[C@H](O)c1ccnc2ccc(OC)cc12
[1]
  Potency: inactive
[2]
  Potency: inactive
[3]
  Potency: inactive
[4]
  Potency: inactive

## CC(C)C/C=C(\C=O)c1ccccc1
[1]
  Potency: inactive
[2]
  Potency: inactive
[3]
  Potency: inactive
[4]
  Potency: inactive

## Cc1ccc(C(C)C)cc1O
[1]
  Potency: inactive
[2]
  Potency: inactive
[3]
  Potency: inactive
[4]
  Potency: inactive

## Oc1ccc(N=Nc2ccccc2)cc1
[1]
  Potency: inactive
[2]
  Potency: inactive
[3]
  Potency: inactive
[4]
  Potency: inactive

## CC[C@H](NC(C)C)[C@H](O)c1ccc(O)c2[nH]c(=O)ccc12
[1]
  Potency: inactive
[2]
  Potency: inactive
[3]
  Potency: inactive
[4]
  Potency: inactive

## CCn1cc(C(=O)O)c(=O)c2cc(F)c(N3CCNC(C)C3)c(F)c21 (stereo not given)
[1]
  Potency: inactive
[2]
  Potency: inactive
[3]
  Potency: inactive
[4]
  Potency: inactive

## CC1(C)O[C@@H]2C[C@H]3[C@@H]4CCC5=CC(=O)C=C[C@]5(C)[C@@]4(F)[C@@H](O)C[C@]3(C)[C@]2(C(=O)CO)O1
[1]
  Potency: inactive
[2]
  Potency: inactive
[3]
  Potency: inactive
[4]
  Potency: inactive

## O=C(c1ccc(O)c(O)c1)c1ccc(O)cc1O
[1]
  Potency: inactive
[2]
  Potency: inactive
[3]
  Potency: inactive
[4]
  Potency: inactive

## CN1CCN(c2c(F)cc3c(=O)c(C(=O)O)cn(CCF)c3c2F)CC1
[1]
  Potency: inactive
[2]
  Potency: inactive
[3]
  Potency: inactive
[4]
  Potency: inactive

## O=C1NC(=O)c2ccccc21
[1]
  Potency: inactive
[2]
  Potency: inactive
[3]
  Potency: inactive
[4]
  Potency: inactive

## C=C(C)[C@@H]1CCC2=CC(=O)C[C@@H](C)[C@]2(C)C1
[1]
  Potency: inactive
[2]
  Potency: inactive
[3]
  Potency: inactive
[4]
  Potency: inactive
